CtBP-E1A inh – qHTS Assay for Inhibitors of the CtBP/E1A Interaction | CtBP / adenovirus E1A interaction (AlphaScreen) | AlphaScreen GST-E1A/His-CtBP binding, 1536-well; active compounds read low | activity change, % (no concentration beside the values) | hit rate 0.49% among 340,000 | AID 651724, 2012; in the data active = activity change below about -65%; inconclusive = mostly about -30% to -63%; note: % is set by controls: 0 for no effect and ±100 for the full control effect
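Protein mix (5X: 125 nM each GST-E1A, His-CtBP) was incubated with pinned compound 2 h at 37 deg C in dark, in 50 mM Tris pH 8.0 buffer with 300 mM NaCl. Glutathione donor and nickel acceptor beads followed; AlphaScreen signal read after 1 h.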
VP16 counter – VP16 counterscreen qHTS for inhibitors of ROR gamma transcriptional activity; hit rate 3.5% among 310,000; Drosophila S2 Gal4-VP16 UAS-luciferase, luminescence, 20 h; Potency, µM (series often up to 53.6 µM), for the others: top-dose activity, negative = inhibition, hits mostly inhibitors; AID 2546, 2010;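 note: Gal4-VP16 expression switched on by copper sulfate through the metallothionein promoter; potency is the fitted concentration of half-maximal effect; % is set by controls: 0 for no effect and ±100 for the full control effect; nearly all actives have a fitted effect of over 50% in size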
RORg inh – qHTS for inhibitors of ROR gamma transcriptional activity | Potency, µM (titrated, usually from 53.6 µM), for inactives: at the top dose activity change, negative = inhibition, hits mostly inhibitors | Drosophila S2 Gal4-RORgamma UAS-luciferase reporter, 20 h | hit rate 5.4% among 310,000 | AID 2551, 2010; note: potency is the fitted concentration of half-maximal effect; % is set by controls: 0 for no effect and ±100 for the full control effect; nearly all actives have a fitted effect of over 60% in size
Target sequence (P51450 whole entry, looked up, the tested form may be a part): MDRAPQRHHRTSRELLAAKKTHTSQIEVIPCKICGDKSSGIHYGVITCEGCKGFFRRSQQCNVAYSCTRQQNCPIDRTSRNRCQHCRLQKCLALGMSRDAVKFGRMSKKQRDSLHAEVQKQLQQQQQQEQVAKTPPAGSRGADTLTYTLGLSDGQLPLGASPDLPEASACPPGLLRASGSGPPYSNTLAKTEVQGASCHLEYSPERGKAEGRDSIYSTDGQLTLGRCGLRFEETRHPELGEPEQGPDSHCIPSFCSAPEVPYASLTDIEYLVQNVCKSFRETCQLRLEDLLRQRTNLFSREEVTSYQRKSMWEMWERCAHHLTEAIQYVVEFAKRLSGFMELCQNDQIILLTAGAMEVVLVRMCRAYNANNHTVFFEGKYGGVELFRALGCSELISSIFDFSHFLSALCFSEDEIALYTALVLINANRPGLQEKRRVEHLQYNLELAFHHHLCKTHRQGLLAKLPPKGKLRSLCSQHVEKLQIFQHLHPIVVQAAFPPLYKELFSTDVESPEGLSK
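Luciferase reporter read in Schneider cells carrying Gal4-RORγ (mouse) and UAS-Photinus luciferase; cells given compound 1 h before 700 uM copper sulfate induction, then incubated 20 h at ambient temperature.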
Six1-Eya2 inh – qHTS Assay for Inhibitors of the Six1/Eya2 Interaction | hit rate 0.56% among 360,000 | activity change, % (no concentration beside the values) | Homeobox protein SIX1 (Homo sapiens) + Protein phosphatase EYA2 (Homo sapiens), … | AlphaScreen GST-Six1/His-Eya2 binding, biochemical; active compounds read low; in the data active = activity change below about -65%; inconclusive = mostly about -30% to -63%; note: % is set by controls: 0 for no effect and ±100 for the full control effect
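AlphaScreen luminescence read after one hour at 37 °C in darkness. Pin-transferred compounds met GST-Six1 and His-Eya2 protein (5X stock 250 nM/500 nM) plus glutathione donor and Ni-chelate acceptor beads (5X, 50 ug/mL).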
p53 reactivation – qHTS assay for re-activators of p53 using a Luc reporter; H1299 p53-A138V BP100-luciferase reporter, luminescence, 24 h; Potency, µM (top dose mostly 92.2 µM), without a hit: at the top dose activity change, positive = activation, hits mostly activators; hit rate 0.063% among 320,000; note: potency is the fitted concentration of half-maximal effect; % of control where 0% means no effect; nearly all actives have a fitted effect of over 45% in size
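p53-null H1299 cells stably carrying temperature-sensitive p53-A138V and a BP100-luciferase reporter were pinned with compounds (4-point, 1:5 series) and held 24 hrs at 37 deg C. Luminescence was read 10 min after detection reagent.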
Active calls of the source: *; ? = inconclusive; / = no result shown; [ ] = dose if it differs, or a comment. The list is not random: actives were taken first. Their share in the collection is about 5.4%. Unless noted, calls come from the whole dose curve; as a rule, active = well fitted curve in the direction sought with a large enough effect; inconclusive = small, poorly fitted or top-dose-only effect, or another doubt; inactive = no such curve, though single readings can be large; an effect the other way counts as inactive or inconclusive.

SMILES	CtBP-E1A inh	VP16 counter	RORg inh	Six1-Eya2 inh	p53 reactivation
O=C(/C=C/c1ccccc1Cl)Nc1cccc(S(=O)(=O)NC2=NCCCCC2)c1	-11	-11%	?	?	?
COc1ccc(C(=O)Nn2c(SCC(=O)c3ccccc3)nc3ccccc3c2=O)cc1	-10	?	11µM*	-2	27%
O=C(/C=C/c1ccccc1)OC1CC(O)C2(O)C=CO[C@@H](OC3OC(CO)C(O)C(O)C3O)C12 (stereo partly specified)	/	-13%	-2%	/	/
O=C(CNc1cccc2ccccc12)N/N=C/c1ccc([N+](=O)[O-])o1	-12	?	11µM*	-17	18%
Cc1ccc(-n2c(-c3nn(C)cc3Cl)n[nH]c2=S)cc1	3	-19%	?	2	0%
CCC(=O)Nc1nc2ccccc2n1Cc1ccc(C)cc1	-1	0.89µM*	0.4µM*	-1	1%
O=S(=O)(CCSc1nc2ccccc2s1)c1nc2ccccc2s1	4	16µM*	7.1µM*	3	-18%
CCc1c(C)nc2nc(SCc3ccccc3Cl)[nH]n2c1=O	-10	25µM*	?	-3	-2%
Cc1cc2ncc(-c3ncc(C(F)(F)F)cc3Cl)cn2n1	14	10µM*	7.9µM*	6	-4%
Cc1ccccc1NC(=S)N(Cc1ccccn1)Cc1ccccc1Cl	-3	?	6.3µM*	-8	2%
C=CCSc1nnc(-c2cc3c(C(F)(F)F)nn(C)c3s2)n1C	-2	1%	-5%	-10	-4%
Clc1cccc(-c2nc3c4ccccc4ccn3c2Cc2ccsc2)c1	-4	/	/	22	/
CC(C)c1ccc(-c2csc3nc[nH]c(=O)c23)cc1	/	-11%	?	2	16%
COC(=O)c1ccc(N/C=C\C(=O)c2ccc3c(c2)OCO3)cc1	-22	-6%	-10%	2	3%
COc1cc(Cl)ccc1OCc1cc(C(=O)NCC(C)c2ccccc2)no1 (stereo unspecified)	-1	?	15%	-3	?
COc1cc2[nH]c(=S)n(C3CCCC3)c(=O)c2cc1OC	-15	2.8µM*	4.5µM*	-8	7%
O=c1c(-c2ccc(F)cc2)nc2cnc(N3CCNCC3)nc2n1Cc1ccc(F)cc1	/	?	14µM*	/	/
CC(=O)Oc1cccc(N2C(=O)c3cccc4c([N+](=O)[O-])ccc(c34)C2=O)c1	/	5.6µM*	8.9µM*	-2	/
Cc1ccccc1Nc1nnc(SCC(=O)c2c(N)n(C3CC3)c(=O)[nH]c2=O)s1	2	/	/	0	-6%
COC(C(=O)C(O)C(C)O)C1Cc2cc3cc(OC4CC(OC5CC(O)C(O)C(C)O5)C(O)C(C)O4)c(C)c(O)c3c(O)c2C(=O)C1OC1CC(OC2CC(OC3CC(C)(O)C(O)C(C)O3)C(O)C(C)O2)C(O)C(C)O1 (stereo unspecified)	/	0.79µM*	0.71µM*	/	/
Cc1ccc(C(=O)CSc2nnc3ccccn23)c(C)c1	12	-8%[10 µM]	?	0	-4%
CN1CCN(c2ncc3nc(-c4cc(F)cc(F)c4)c(=O)n(CCC#N)c3n2)CC1	/	3%	-7%	/	/
CCC[C@@H]1CC(C(=O)NC(C2O[C@H](SC)C(OP(=O)(O)O)[C@H](O)[C@H]2O)[C@H](C)Cl)N(C)C1 (stereo partly specified)	/	-2%	9%	/	/
O=C1NC2C3CC(c4ccccc43)C12 (stereo unspecified)	2	/	/	9	/
C=CCCCN(Cc1ccccc1)S(=O)(=O)c1ccccc1Br	21	?	32%	28	1%
SMILES	CtBP-E1A inh	VP16 counter	RORg inh	Six1-Eya2 inh	p53 reactivation
Cc1ccc(/C=N/Nc2nc(N3CCCCC3)nc(N3CCCCC3)n2)o1	0	?	8.9µM*	-7	1%
Cc1cc(C)c(C(=O)/C=C/c2cccc3ccccc23)c(=O)[nH]1	-8	13µM*	?	7	-16%
CC[n+]1c(C=C2C=C(C)OC(C)=C2)sc2ccccc21	-27	10µM*	?	-8	6%
ONCc1ccccc1	/	-1%	-3%	/	/
O=C(N/N=C/c1c[nH]c2ccccc12)c1cccc(Cl)c1	/	?	?	-7	15%
CC1=NN(C(N)=S)C(=O)C1N=Nc1ccc(Cl)cc1 (stereo unspecified)	4	1.1µM*	0.4µM*	-16	/
COc1ccccc1NC(=S)NCCc1c[nH]c2ccccc12	-24	?	14µM*	-23	-1%
O=C(Nc1ccc(S(=O)(=O)Nc2nccs2)cc1)c1cccc(N2C(=O)c3ccccc3C2=O)c1	-3	-5%	31%	-25	8%
S=c1[nH]nc(Cc2ccccc2)n1-c1cccc2ccccc12	3	?	4µM*	-7	3%
CCOc1ccc(-c2cc(C(=O)NCC3CCCO3)c3ccccc3n2)cc1 (stereo unspecified)	11	-9%	34%	3	12%
CN(Cc1ccco1)c1ncnc2ccc(-c3cccc(C#N)c3)cc12	/	3%	-11%	/	/
CCCCCCCc1ccc(C2NC(=S)NC3=C2C(=O)c2ccccc23)cc1 (stereo unspecified)	-3	?	5.6µM*	1	1%
CCOC(=O)C1=C(C)C(c2ccccc2OC)NC(=S)N1 (stereo unspecified)	9	0%	2.8µM*	-3	5%
O=C(Nc1nnc(-c2ccccc2Cl)o1)c1ccco1	-10	5µM*	2.8µM*	-11	?
Oc1ccc(/C=N/Nc2cccc3cccnc23)c(O)c1	7	-9%[0.365 µM]	2.5µM*	-24	11%
NC(=O)COC(=O)c1cccc(S(=O)(=O)N2CCN(c3ccccc3)CC2)c1	/	-1%	42%	0	5%
Cn1nc(-c2ccc(N3CCN(CCO)CC3)c([N+](=O)[O-])c2)c2ccccc2c1=O	-16	-1%	?	4	-5%
Cc1ccc(C)c(-c2nc3cc(N)ccc3o2)c1	0	-6%	14%	23	-17%
COc1ccc(N2CC(C(=O)N/N=C/c3c[nH]c4ccccc34)CC2=O)cc1 (stereo unspecified)	-12	7%	-2%	-3	-2%
COC(=O)c1ccc(C(NC(=O)OCc2ccccc2)/C(F)=C/[C@@H](C)C(=O)N[C@@H](CO)Cc2ccccc2)cc1 (stereo partly specified)	/	-3%	9%	/	/
Oc1ccc2ccccc2c1CN1CCCCC1	3	/	/	6	/
O=C(NNC(=S)Nc1ccc(Br)cc1Cl)c1ccncc1	-3	20µM*	-33%	-22	8%
O=C(CSc1nnc2c(n1)[nH]c1ccccc12)Nc1ccc(S(=O)(=O)Nc2ncccn2)cc1	/	-19%	23%	-76*	-3%
O=C(Cc1ccccc1)Nc1nc(=O)c2ccccc2s1	7	4.5µM*	?	23	3%

From PubChem BioAssay
